A selection: hits, their analogues and other compounds. The true share with any hit is near 4.1%.
VHR inh abs = VHR1 phosphatase inhibitors, primary screen, biochemical, absorbance, uHTS; recombinant VHR phosphatase, pNPP absorbance; inhibition, % at 13.3 µM; hit rate 0.52% among 290,000; in the data active = inhibition above about 50%
Target sequence (P51452 whole entry, looked up): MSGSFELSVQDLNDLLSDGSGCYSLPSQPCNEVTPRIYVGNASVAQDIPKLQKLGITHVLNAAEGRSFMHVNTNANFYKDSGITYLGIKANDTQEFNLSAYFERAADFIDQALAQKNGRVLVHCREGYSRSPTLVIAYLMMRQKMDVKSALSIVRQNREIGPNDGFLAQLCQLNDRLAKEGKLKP
BoNT-A LC inh2 = BoNT/A light chain protease inhibitors, primary screen, biochemical, flow cytometry, MLPCN library | multiplex microsphere protease substrate cleavage | hit rate 0.17% among 360,000 | inhibition, % at 10 µM | Botulinum neurotoxin type A light chain protease (Clostridium botulinum A str. ATCC 3502); note: plate controls were buffer without enzyme for full effect and enzyme alone for no effect
BoNT F protease = BoNT/F light chain protease inhibitors, primary screen, biochemical, flow cytometry, MLPCN library. inhibition, % at 10 µM. Botulinum neurotoxin type F light chain protease (Clostridium botulinum). hit rate 0.22% among 360,000. Multiplex microsphere protease cleavage assay. AID 588497, 2011; in the data active = inhibition above about 35%, passing the limit was not always enough; inconclusive = no clear call, values can overlap the other calls; note: plate controls were buffer without enzyme for full effect and enzyme alone for no effect
Anthrax LF prot = Bacillus anthracis LF protease inhibitors, primary screen, biochemical, multiplex microsphere, MLPCN library; AID 588501, 2011; multiplex microsphere protease cleavage assay; inhibition, % at 10 µM; Lethal factor (Bacillus anthracis), P15917; hit rate 0.12% among 360,000; note: plate controls were buffer without enzyme for full effect and enzyme alone for no effect
MazF activator = activators of E. coli MazEF toxin-antitoxin RNase, primary screen, biochemical, fluorescence, uHTS; FAM/BHQ RNA-DNA oligo cleavage fluorescence, 5 h; hit rate 0.32% among 350,000; Endoribonuclease toxin MazF (Escherichia coli (strain K12)), P0AE70; activation, % at 20 µM; in the data active = activation above about 50%
Target sequence (P0AE70 whole entry, looked up): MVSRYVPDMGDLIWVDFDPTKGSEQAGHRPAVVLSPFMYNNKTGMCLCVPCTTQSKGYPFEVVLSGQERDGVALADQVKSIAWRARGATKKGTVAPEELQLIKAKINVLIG
Autofluor counter = counter-screen for toxin protease inhibitors: compound fluorescence; fluorescence intensity (no concentration beside the values); compound autofluorescence counterscreen, microsphere flow cytometry; stronger effect = higher value; AID 624483; hit rate 3.1% among 360,000; in the data active = fluorescence intensity above about 16000; inconclusive = no clear call, values can overlap the other calls
* marks the source's active call; other numbers are inactive results; i = inactive; ? = inconclusive; . = not tested or not shown. Cut-off read from the data, not from the text of the source, unless noted: active = inhibition above about 30%; inconclusive = no clear call, values can overlap the other calls; inactive = below that.

SMILES	VHR inh abs	BoNT-A LC inh2	BoNT F protease	Anthrax LF prot	MazF activator	Autofluor counter
Nc1nonc1-n1nnc(C(=O)N/N=C/c2ccc(Cl)cc2Cl)c1CN1CCOCC1	-15	-1	2	-1	124*	5779
Cc1ccccc1OCC(=O)NCCCNC(=O)c1ccco1	23	0	5	0	-9	6166
COc1nc(N)c(S(=O)(=O)c2ccc(C)cc2)cc1C#N	16	1	0	-1	-20	19122*
CNCC(=O)Nc1ccc(Cl)c(C(F)(F)F)c1	20	-1	-5	-4	0	3311
O=C(CS(=O)c1cccc(Cl)c1)Nc1ccccc1Cl (stereo not drawn)	33	?	-2	-2	6	22003*
O=C1CN(C(=O)CSc2nnnn2-c2ccc(Cl)cc2)c2ccccc2N1	15	?	3	-2	0	21884*
Cc1cccc(C)c1OC(=O)c1ccccc1	.	0	4	-2	1	3544
COc1cccc(NC(=O)CSCC(=O)O)c1	15	-1	0	2	6	17067*
CCCCC1CCC(C(=O)Nc2ccc(S(=O)(=O)Nc3nccs3)cc2)CC1 (stereo not drawn)	-2	?	-4	-2	0	24211*
CC(C)CCn1c(O)c(N=Nc2ccccn2)c2ccccc21	7	-2	-10	-2	-17	10943
CCn1c(NCc2ccco2)nc2c1c(=O)n(C)c(=O)n2C	-16	-1	-2	1	40	21102*
Cc1ccc(OCCNC(=O)c2cccc(S(=O)(=O)NCc3ccccc3)c2)cc1	.	1	0	-1	2	6824
CCc1ccc(NC(=O)CSc2nc3c(c(=O)n(C)c(=O)n3C)n2C)cc1	0	-1	-12	-7	19	6148
CC1CC(C)(C)NC(=S)N1CC(=O)NCc1ccccc1Cl (stereo not drawn)	1	0	-7	0	7	2240
O=C(c1ccc2c(c1)N(Cc1ccccc1)C(=O)c1ccccc1S2)N1CCCC1	20	?	4	1	-3	21624*
Cc1nc2cc3c(=O)n(C)cnc3cc2n1Cc1ccccc1	.	0	-2	5	-5	2888
CC(C)CC(=O)Nc1ccc(C(=O)COC(=O)Cc2n[nH]c(=O)c3ccccc23)cc1	.	0	-7	-2	1	3182
O=C(c1ccc2c(=O)n3c(nc2c1)CCCCC3)N1CCN(C(c2ccccc2)c2ccccc2)CC1	35	0	-1	4	-9	23040*
CC(C)(C)NC(=O)C(c1ccncc1)N(Cc1cccs1)C(=O)Cn1nnc(-c2ccc(F)cc2)n1 (stereo not drawn)	53*	1	10	-1	-4	3658
Cc1cc(S(=O)(=O)Nc2c(C)ccc3nsnc23)ccc1F	31	1	3	2	-8	16194*
Cc1nn(C)c(Oc2cccc(C(F)(F)F)c2)c1C=O	8	1	3	-4	1	4095
COc1ccc2nc(SCC(=O)Nc3nonc3C)[nH]c2c1	3	0	-1	-2	3	3443
O=C1C2Sc3[nH]c(=O)sc3C(c3cc([N+](=O)[O-])ccc3O)C2C(=O)N1c1ccccc1 (stereo not drawn)	5	1	-3	6	5	4231
CC(Sc1nnc(C2CC2)n1C1CC1)C(=O)N(C)Cc1cccc(F)c1 (stereo not drawn)	.	0	-2	3	-11	3897
CCCc1nnc(NC(=O)c2cccc(OC)c2)s1	-4	?	8	0	3	21067*
Cc1ccc(OCCOCCN2CCCC2)c(Br)c1	59*	-5	?	-24	8	3645
COC(=O)c1cc(C(=O)OC)cc(N2C(=O)CC(NNC(=O)c3ccc(C)cc3)C2=O)c1 (stereo not drawn)	2	0	-8	0	-3	2657
COc1ccc(-c2cc(-c3cc(F)ccc3O)[nH]n2)cc1OC	27	?	-1	-2	11	22604*
Cc1cc(C)c(S(=O)(=O)Nc2nnc(C(C)C)s2)c(C)c1	11	-3	26	3	-1	3468

Screening data (PubChem BioAssay)
